# PfHsp90 yeast 2 = inhibits growth of yeast expressing Plasmodium falciparum Hsp90 | inhibition, % at 9.4 µM | 310,000 compounds, 0.32% hits | S. cerevisiae expressing PfHsp90, BacTiter-Glo ATP, 48 h; yeast lacking PDR1 and PDR3 efflux regulators;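 active = every replicate shows inhibition above about 80%, whatever the replicate mean, limit read from the data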
# TIM10 inh = TIM10 yeast growth inhibition; 330,000 compounds, 1.4% hits; S. cerevisiae TIM10 strain growth, BacTiter-Glo luminescence, 24 h; inhibition, % at 10 µM;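 active = inhibition of 40% or more at the single tested concentration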;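 also: wild-type TIM10 isogenic control strain grown at permissive 25 °C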
# NLRP3 yeast inh = blocks the NALP3 inflammasome reconstituted in yeast; Yeast reconstituted NLRP3/ASC/caspase-1, beta-gal luminescence, 24 h; inhibition, % at 10 µM; 330,000 compounds, 0.39% hits;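 active = inhibition of 50% or more; inactive = inhibition below 50%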
# tim23-1 inh = growth inhibitors of tim23-1 mutant yeast; S. cerevisiae tim23-1 growth, BacTiter-Glo luminescence, 24 h; AID 463212; 330,000 compounds, 1.3% hits; inhibition, % at 20 µM;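 active = growth inhibition of the mutant yeast at or above 50%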;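 also: temperature-sensitive mutant grown at 25 °C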
# tim10-1 inh = tim10-1 yeast growth inhibition | 330,000 compounds, 2.2% hits | S. cerevisiae tim10-1 ts strain growth, BacTiter-Glo, 24 h | inhibition, % at 20 µM;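 active = inhibition of at least 40%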;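 also: mutant grown at 25 °C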
# tim23-1 conf = tim23-1 yeast growth inhibition, confirmed; 4,400 compounds, 83% hits; AID 463218; S. cerevisiae tim23-1 growth, BacTiter-Glo luminescence, 24 h; shares compounds with tim23-1 inh; inhibition, % at 20 µM;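 active = inhibition above about 39% in either of two replicate wells at 20 µM, limit read from the data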;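 also: temperature-sensitive tim23-1 mutant grown at 25 °C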
# A number is an active result; - = inactive; . = no result shown. Rows were chosen to be rich in hits. Some 3.7% of all compounds tested hit in one or more screens of this group.
SMILES,PfHsp90 yeast 2,TIM10 inh,NLRP3 yeast inh,tim23-1 inh,tim10-1 inh,tim23-1 conf
CC1(C2CC2)NC(=O)N(CC(=O)N2CCN(c3ccccc3)CC2)C1=O (stereo not drawn),-,-,-,-,-,.
O=C(Nc1ccc([N+](=O)[O-])cc1)C1COc2ccccc2O1 (stereo not drawn),-,-,-,-,-,.
CCc1nc(N2CCN(C(=O)CCl)CC2)c2c3c(sc2n1)CC(C)CC3 (stereo not drawn),-,-,-,55,-,-
Cc1ccc(CN2C(=O)C(=O)c3cc(C)ccc32)cc1,-,-,-,79,-,84
Cc1cc(C)n2nc(CC(=O)NNC(=O)COc3cccc(C)c3C)nc2n1,-,-,-,-,-,.
Clc1ccc(-c2csc3ncnc(Cl)c23)cc1,-,-,-,60,-,42
Cc1ccc(C(=O)/C=C/C(=O)c2ccc(C)cc2)cc1,-,-,-,58,-,-
Cc1cccn2c(=O)c(/C=C(\C#N)S(=O)(=O)c3ccccc3)c(Oc3ccc(Cl)cc3)nc12,-,-,-,50,-,-
O=C(Nc1cc(Cl)ccc1O)C1CC(c2ccccc2Cl)=NO1 (stereo not drawn),-,-,-,52,-,73
CCCCN1C(=O)C(=O)c2cc(Cl)ccc21,-,-,-,59,-,55
NNc1ncnc2scc(-c3ccc(Cl)cc3)c12,-,-,-,58,-,50
COCCNC(=O)/C(C#N)=C/c1ccc(OCc2ccc(F)cc2)cc1,-,-,-,56,-,48
CC(=O)Cc1nsc(NC(=O)c2ccc(-c3cc(Cl)ccc3Cl)o2)n1,-,-,-,-,-,.
Cc1ccccc1CS(=O)(=O)c1ncc(Cl)c(C(=O)Nc2ccc(F)cc2)n1,114,-,-,62,-,-
Cc1ccc2c(c1)C(=O)C(=O)N2c1ccc(Cl)cc1,-,-,-,66,-,75
COc1ccc(C(=S)N2CCN(c3ccccc3C)CC2)cc1,-,-,-,51,-,40
CCCCn1c(N)c(N(CCOC)C(=O)CCCc2cccs2)c(=O)[nH]c1=O,-,-,-,-,-,.
Cc1ccc(S(=O)(=O)NC(=O)c2ccc(F)cc2)c(C)c1,-,-,-,-,-,.
CC(C(=O)N1CCN(Cc2ccc3c(c2)OCO3)CC1)c1ccc([N+](=O)[O-])cc1 (stereo not drawn),-,-,-,-,-,.
COCCCN(C(=S)Nc1cc(Cl)cc(Cl)c1)C(C)c1ccncc1 (stereo not drawn),-,-,-,50,-,47
CC1CC1C(=O)Nc1nc(-c2ccccc2)cs1 (stereo not drawn),-,-,-,53,-,47
O=C(Nc1ccc2oc(-c3ccccc3)nc2c1)c1cccnc1,-,-,-,56,-,71
OC[C@@H]1[C@@H](c2ccc(Cl)cc2)C(c2ccccc2)=NN1c1ccccc1,-,-,.,53,-,-
O=C(Nc1ccc(Cl)cc1)Nc1ccccc1Sc1ncc([N+](=O)[O-])s1,-,-,-,54,-,72
O=C1c2ccccc2C(=O)c2c1cccc2-n1nnc2ccccc21,-,-,-,-,-,.
SMILES,PfHsp90 yeast 2,TIM10 inh,NLRP3 yeast inh,tim23-1 inh,tim10-1 inh,tim23-1 conf
O=C(Nc1ccc2nn(-c3ccccc3)nc2c1)c1cccnc1,-,-,-,52,-,-
O=C(NCCc1c[nH]c2ccccc12)c1c(Cl)nc2sccn12,-,-,-,-,-,.
COCCCN(C(=S)Nc1cc(Cl)cc(Cl)c1)C(C)c1ccccn1 (stereo not drawn),-,-,-,63,-,53
Cc1cccc(OCCN2C(=O)C(=O)c3cc(C)ccc32)c1,-,-,-,51,-,49
COC(=O)[C@@]1(C)[C@H]2C(=O)N(Cc3ccccc3)C(=O)[C@H]2[C@H]2CN=C(SCc3ccc(Cl)cc3)N21,-,-,.,51,-,-
COc1cc(NC(=O)c2ccc3c(c2)OCO3)c2ncccc2c1,-,-,-,-,-,.
Nc1c2c(nc3sc4c(c13)CCCCC4)CCCCC2,-,-,-,-,-,.
Cc1cccc2c1N(CCCOc1ccccc1)C(=O)C2=O,-,-,-,59,-,56
N#Cc1ccc(NC(=S)NC(=O)C2CCCCC2)cc1,-,-,-,51,-,49
COc1ccc(OC)c(NC(=O)c2nc(S(=O)(=O)Cc3ccccc3)ncc2Cl)c1,100,-,-,73,-,-
Cc1ccccc1CSc1nsc(N)n1,.,-,-,52,-,50
CCC(=O)Nc1ccc(C(=O)NNC(=O)C2CCCCC2)cc1,-,-,-,-,-,.
COc1cc(C(=O)OCC(=O)NCCC2=CCCCC2)ccc1OCC(C)C,-,-,-,-,-,.
CCCCn1c(-c2csc3ccccc23)n[nH]c1=S,-,-,-,-,-,.
O=C(NCCc1ccc(O)c(O)c1)C1COc2ccccc2O1 (stereo not drawn),-,-,-,-,-,.
Cc1ccc(NC(=O)c2sc(N)nc2-c2ccc([N+](=O)[O-])cc2)cc1C,-,-,-,-,-,.
CCn1c(=O)c(=O)[nH]c2cc(C(=O)NC(C)c3ccc(S(N)(=O)=O)cc3)ccc21 (stereo not drawn),-,-,-,-,-,.
S=c1[nH]nc(-c2cccnc2)n1C1CCCCC1,-,-,-,-,-,.
Cc1cc(C)cc(NC(=S)NC(=O)C2CC2)c1,-,-,-,54,-,-
CCc1oc2ccccc2c1C(=O)c1cc(Br)c(O)c(Br)c1,-,-,-,56,-,-
CCN1CCN(c2cc(-c3ccccc3)nc3cc(-c4cccc(F)c4)nn23)CC1,-,-,-,53,-,-
COc1ccc(CCNS(=O)(=O)c2ccc(Br)cc2)cc1,-,-,-,52,-,-
CCN(C(=O)CSc1ccc2ccccc2n1)C1CCCCC1,-,-,-,-,-,.
Cc1ccc2c(c1)C(=O)C(=O)N2Cc1ccc(Br)cc1,-,-,-,68,-,-
CCCCN(C(=O)c1cc2c(s1)CCC2)c1c(N)n(CCCC)c(=O)[nH]c1=O,.,-,-,-,-,.
SMILES,PfHsp90 yeast 2,TIM10 inh,NLRP3 yeast inh,tim23-1 inh,tim10-1 inh,tim23-1 conf
NS(=O)(=O)c1ccc(CCNC(=O)c2ccc(S(=O)(=O)N3CCCCC3)cc2)cc1,-,-,-,-,-,.
Brc1ccc(N=C/C=C/C=C/Nc2ccc(Br)cc2)cc1,-,-,-,-,-,.
CCN(C(=S)NC(=O)c1ccccc1Br)C1CCCCC1,-,-,-,58,-,44
O=C(O)C(Cc1ccccc1[N+](=O)[O-])N1C(=O)c2ccccc2C1=O (stereo not drawn),-,.,.,.,.,.
CCOC(=O)C1CCN(C(=O)c2cc3cc4ccc(C)cc4nc3o2)CC1,-,-,-,58,-,59
OC1(c2ccccc2)c2ccccc2-c2ncccc21 (stereo not drawn),-,-,-,-,-,.
Cc1ccc(NC2=C/C(=N/S(=O)(=O)c3cccs3)c3ccccc3C2=O)cc1C,-,.,.,.,.,.
CCCCCOC(=O)Cc1c(C)nc(-c2ccccc2)[nH]c1=O,-,-,-,54,-,52

# High-throughput results (PubChem BioAssay)
